Assay results reported in PubChem BioAssay (EPA / NIEHS).
Several values for one entry are separate records, joined by “and”; a condition that tells them apart may be missing. Equal values may be shown once. Inconclusive results are not listed. Some compounds were tested as several samples or in several runs, with calls that do not always agree. Activity calls are given as the source filed them. The calls were made as follows: active = hit-call score of the fitted dose curve at least 0.9, where 1 is the maximum; inconclusive = response in the unintended direction; inactive = score below 0.9.

How the values were obtained:
[1] = molecular target: rat Peripheral-type Benzodiazepine Receptor (PBR), Tspo (gene 24230) (UniProt P16257); assay: NVS_MP_rPBR: NovaScreen (NVS) Membrane Protein Assay for rat Peripheral-type Benzodiazepine Receptor (PBR) (AID 2283335)
Sequence of rat Peripheral-type Benzodiazepine Receptor (PBR), Tspo (gene 24230) (P16257 whole entry, looked up): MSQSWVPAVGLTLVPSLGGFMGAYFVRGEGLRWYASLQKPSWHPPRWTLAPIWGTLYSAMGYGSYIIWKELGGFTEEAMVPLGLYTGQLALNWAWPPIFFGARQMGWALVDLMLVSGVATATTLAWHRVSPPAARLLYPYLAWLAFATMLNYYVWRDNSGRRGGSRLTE
Procedure, shortened: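 Radioligand displacement, rat kidney membrane prep, 1 h exposure, filter-based scintillation read; DMSO baseline, loss-of-signal scored. Primary screen at 25 uM in duplicate, actives followed up in concentration series.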

[2] = molecular target: bovine Estrogen Receptor (ER), ESR1 (gene 407238) (UniProt P49884); assay: NVS_NR_bER: NovaScreen (NVS) Nuclear Receptor Binding Assay for bovine Estrogen Receptor (ER) (AID 2283345);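 also: actives lower the bound radioligand count which means they displace the ER ligand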
Sequence of bovine Estrogen Receptor (ER), ESR1 (gene 407238) (P49884 whole entry, looked up): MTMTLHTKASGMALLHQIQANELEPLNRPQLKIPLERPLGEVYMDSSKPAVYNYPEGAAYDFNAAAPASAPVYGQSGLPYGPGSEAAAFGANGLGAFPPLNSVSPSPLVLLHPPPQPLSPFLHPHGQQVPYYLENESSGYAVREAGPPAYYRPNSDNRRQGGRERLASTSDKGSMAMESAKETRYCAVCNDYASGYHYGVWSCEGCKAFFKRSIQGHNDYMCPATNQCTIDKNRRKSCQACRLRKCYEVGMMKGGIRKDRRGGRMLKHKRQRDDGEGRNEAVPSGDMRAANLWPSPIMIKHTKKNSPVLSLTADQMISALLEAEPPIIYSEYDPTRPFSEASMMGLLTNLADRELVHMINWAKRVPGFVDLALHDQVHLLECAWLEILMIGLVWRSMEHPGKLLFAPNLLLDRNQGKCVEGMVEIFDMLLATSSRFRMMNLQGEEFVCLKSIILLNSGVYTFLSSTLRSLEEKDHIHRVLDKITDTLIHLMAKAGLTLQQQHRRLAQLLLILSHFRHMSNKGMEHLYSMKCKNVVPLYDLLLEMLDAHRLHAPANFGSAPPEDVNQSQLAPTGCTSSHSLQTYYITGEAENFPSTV
Procedure, shortened: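 Scintillation counting of displaced radioligand gave the readout; bovine uterine membrane extract supplied the receptor. Measured 18 h post-dose, normalized to DMSO baseline. Single 25 uM duplicate screen preceded concentration-response follow-up.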

[3] = molecular target: Estrogen receptor (Homo sapiens) (UniProt P03372); assay: NVS_NR_hER: NovaScreen (NVS) Nuclear Receptor Binding Assay for human Estrogen Receptor (ER) (AID 2283348)
Sequence of Estrogen receptor (Homo sapiens) (P03372 whole entry, looked up, the tested form may be a part): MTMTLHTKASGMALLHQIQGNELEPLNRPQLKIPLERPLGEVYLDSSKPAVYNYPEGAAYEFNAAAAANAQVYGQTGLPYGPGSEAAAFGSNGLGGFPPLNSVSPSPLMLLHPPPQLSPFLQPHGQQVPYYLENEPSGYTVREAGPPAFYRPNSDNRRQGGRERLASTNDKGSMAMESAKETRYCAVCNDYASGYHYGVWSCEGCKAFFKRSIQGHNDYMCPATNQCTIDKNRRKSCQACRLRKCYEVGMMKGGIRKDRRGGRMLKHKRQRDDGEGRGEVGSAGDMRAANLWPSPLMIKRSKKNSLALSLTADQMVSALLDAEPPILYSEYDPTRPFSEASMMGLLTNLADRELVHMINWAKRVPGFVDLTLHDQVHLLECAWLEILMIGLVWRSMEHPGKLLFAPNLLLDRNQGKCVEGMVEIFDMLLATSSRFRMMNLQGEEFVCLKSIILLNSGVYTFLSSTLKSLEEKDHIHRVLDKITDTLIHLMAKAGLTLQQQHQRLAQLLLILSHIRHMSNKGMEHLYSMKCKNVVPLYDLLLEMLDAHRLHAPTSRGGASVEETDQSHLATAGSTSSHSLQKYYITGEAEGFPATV
Procedure, shortened: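 Radioligand competitive displacement binding to estrogen receptor from MCF7 extract, cell-free; 18 h after dosing, scintillation read-out. Primary screen in duplicate at 25 uM; actives followed up in concentration series; loss of signal vs DMSO.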

[4] = molecular target: Estrogen receptor (Homo sapiens) (UniProt P03372); assay: OT_ER_ERaERa_0480: Odyssey Thera (OT) 8-hour HEK293T Protein-Complementation Assay for Estrogen Receptor-alpha/-alpha Homodimer (AID 2283351);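 also: rise in fluorescence from reassembled reporter fragments on ERα LBD homodimer in nucleus or whole cell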
Procedure, shortened: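 Binding reporter in which dimerisation of ERα LBD (aa 310-547) fusions reconstitutes a fluorescent reporter in HEK293T cells. Compounds incubated 8 h; mean fluorescence intensity increase versus DMSO scored.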

[5] = molecular target: T1, Estrogen receptor (Homo sapiens) + Estrogen receptor beta (Homo sapiens) (UniProt P03372+Q92731); assay: OT_ER_ERaERb_0480: Odyssey Thera (OT) 8-hour HEK293T Protein-Complementation Assay for Estrogen Receptor-alpha/-beta Heterodimer (AID 2283352)
T1 sequence (P03372 whole entry, looked up, the tested form may be a part): as above
T1 sequence (Q92731 whole entry, looked up, the tested form may be a part): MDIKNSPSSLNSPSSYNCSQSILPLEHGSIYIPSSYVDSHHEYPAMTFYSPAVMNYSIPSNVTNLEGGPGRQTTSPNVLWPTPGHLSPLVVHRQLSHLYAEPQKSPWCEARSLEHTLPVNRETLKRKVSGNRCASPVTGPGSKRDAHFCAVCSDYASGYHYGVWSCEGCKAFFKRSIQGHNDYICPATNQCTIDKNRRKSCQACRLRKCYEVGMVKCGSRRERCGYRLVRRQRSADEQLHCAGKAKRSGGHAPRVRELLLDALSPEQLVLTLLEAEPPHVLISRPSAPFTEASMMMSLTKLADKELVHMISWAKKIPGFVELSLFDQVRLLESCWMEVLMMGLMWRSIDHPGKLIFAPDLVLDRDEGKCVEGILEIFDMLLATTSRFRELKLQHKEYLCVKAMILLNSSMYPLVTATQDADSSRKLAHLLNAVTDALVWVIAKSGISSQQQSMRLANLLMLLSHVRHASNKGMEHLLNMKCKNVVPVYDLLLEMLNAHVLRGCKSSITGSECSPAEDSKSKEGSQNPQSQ
Procedure, shortened: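 Increase in mean fluorescence intensity, measured by laser scanning plate cytometry, reported ER-alpha/ER-beta LBD complementation in HEK293T cells after 8 h chemical exposure. DMSO served as baseline; basal signal is low, punctate and cytoplasmic.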

[6] = molecular target: T1, Estrogen receptor (Homo sapiens) + Estrogen receptor beta (Homo sapiens); assay: OT_ER_ERaERb_1440: Odyssey Thera (OT) 24-hour HEK293T Protein-Complementation Assay for Estrogen Receptor-alpha/-beta Homodimer (AID 2283356);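 also: heteromer of ER alpha and ER beta binding domains; hits raise reporter fluorescence and both agonists and antagonists give an increase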
Procedure, shortened: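 Heterodimerisation of ERα (aa 310-547) and ERβ (aa 263-489) ligand binding domains was tracked as fluorescence gain in stably transfected HEK293T cells following 24 h dosing, normalised to DMSO controls.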

[7] = molecular target: Estrogen receptor beta (Homo sapiens) (UniProt Q92731); assay: OT_ER_ERbERb_0480: Odyssey Thera (OT) 8-hour HEK293T Protein-Complementation Assay for Estrogen Receptor-beta/-beta Homodimer (AID 2283357);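 also: active means signal gain over DMSO baseline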
Sequence of Estrogen receptor beta (Homo sapiens) (Q92731 whole entry, looked up, the tested form may be a part): as above
Procedure, shortened: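 Fluorescence intensity, nuclear for agonists and nuclear plus cytoplasmic for antagonists, was quantified by laser scanning cytometry versus vehicle after 8 h treatment. The cells were HEK293T stably carrying ER beta LBD fragment-complementation partners.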

[8] = NVS_IC_rCaBTZCHL: NovaScreen (NVS) Ion Channel Assay for Calcium Channel, Type L, Benzothiazepine Site (CaBTZCHL) (AID 2283337)
Procedure, shortened: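 Competitive displacement of a site-specific radioligand from rat cortex membranes, measured as signal loss against DMSO baseline by filter radiodetection after 1.5 h. Single-point 25 uM primary screen.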

[9] = molecular target: Estrogen receptor (Homo sapiens) (UniProt P03372); assay: OT_ER_ERaERa_1440: Odyssey Thera (OT) 24-hour HEK293T Protein-Complementation Assay for Estrogen Receptor-alpha/-alpha Homodimer (AID 2283349);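 also: hits raise fluorescence above DMSO for agonists and antagonists alike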
Procedure, shortened: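 HEK293T cells stably expressing the human ER alpha ligand-binding domain (aa 310-547) as a homodimer PCA were dosed for 24 hours. Fluorescence intensity was read by laser scanning cytometry, and gain of signal was fitted relative to DMSO vehicle.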

[10] = molecular target: Voltage-gated inwardly rectifying potassium channel KCNH2 (Homo sapiens) (UniProt Q12809); assay: NVS_IC_hKhERGCh: NovaScreen (NVS) Ion Channel Assay for human Potassium Channel ERG (KhERGCh) (AID 2283333)
Procedure, shortened: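 Cell-free radioligand competition binding on hERG protein extracted from CHO cells, read by filter-based scintillation counting 0.75 h after dosing. Primary screen at 25 uM in duplicate, actives followed in concentration series. Signal loss fitted versus DMSO.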

[11] = molecular target: chimpanzee Androgen Receptor (AR), AR (gene 747460) (UniProt O97775); assay: NVS_NR_cAR: NovaScreen (NVS) Nuclear Receptor Binding Assay for chimpanzee Androgen Receptor (AR) (AID 2283346);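 also: radioligand displacement from AR measured by scintillation counting in a cell-free assay; a loss of bound radioligand signal versus DMSO counts as binding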
Sequence of chimpanzee Androgen Receptor (AR), AR (gene 747460) (O97775 whole entry, looked up): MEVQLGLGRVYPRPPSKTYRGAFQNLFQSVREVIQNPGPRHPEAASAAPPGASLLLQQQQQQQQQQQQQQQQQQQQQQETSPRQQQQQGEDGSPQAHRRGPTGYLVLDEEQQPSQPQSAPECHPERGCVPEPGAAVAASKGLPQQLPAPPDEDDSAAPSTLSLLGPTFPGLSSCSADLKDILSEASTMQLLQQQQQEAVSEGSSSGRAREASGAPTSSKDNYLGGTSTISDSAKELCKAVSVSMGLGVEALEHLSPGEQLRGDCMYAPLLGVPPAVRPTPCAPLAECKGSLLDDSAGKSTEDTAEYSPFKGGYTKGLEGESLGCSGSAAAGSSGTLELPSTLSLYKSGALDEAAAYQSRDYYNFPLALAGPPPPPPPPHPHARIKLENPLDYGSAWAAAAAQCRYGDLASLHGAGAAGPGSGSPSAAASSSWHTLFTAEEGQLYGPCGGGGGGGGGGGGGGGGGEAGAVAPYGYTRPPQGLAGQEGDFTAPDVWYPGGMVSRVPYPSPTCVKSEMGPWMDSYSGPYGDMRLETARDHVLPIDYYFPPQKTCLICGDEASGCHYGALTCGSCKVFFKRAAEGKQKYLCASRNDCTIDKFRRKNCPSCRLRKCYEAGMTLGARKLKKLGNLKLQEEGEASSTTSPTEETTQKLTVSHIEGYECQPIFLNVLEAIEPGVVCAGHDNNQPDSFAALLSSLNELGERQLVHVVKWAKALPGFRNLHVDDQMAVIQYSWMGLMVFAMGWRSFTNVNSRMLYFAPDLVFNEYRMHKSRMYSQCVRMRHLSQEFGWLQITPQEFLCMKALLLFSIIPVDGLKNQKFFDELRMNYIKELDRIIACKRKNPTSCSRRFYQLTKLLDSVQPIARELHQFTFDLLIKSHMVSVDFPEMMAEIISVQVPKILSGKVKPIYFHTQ
Procedure, shortened: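 Radioligand binding to chimpanzee AR expressed in Sf9/Sf21 cells, cell-free, measured 72 h after dosing by lysate-based scintillation counting. Loss of signal vs DMSO; initial duplicate screen at 25 uM, actives retested in concentration series.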

[12] = molecular target: Androgen Receptor/SRC-1 Co-activator, AR (gene 367) (UniProt P10275); assay: OT_AR_ARSRC1_0960: Odyssey Thera (OT) 16-hour HEK293T Protein-Complementation Assay for Androgen Receptor/SRC-1 Co-activator (AID 2283353);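 also: actives raise the signal above DMSO so potency reflects increased AR and SRC-1 complex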
Sequence of Androgen Receptor/SRC-1 Co-activator, AR (gene 367) (P10275 whole entry, looked up, the tested form may be a part): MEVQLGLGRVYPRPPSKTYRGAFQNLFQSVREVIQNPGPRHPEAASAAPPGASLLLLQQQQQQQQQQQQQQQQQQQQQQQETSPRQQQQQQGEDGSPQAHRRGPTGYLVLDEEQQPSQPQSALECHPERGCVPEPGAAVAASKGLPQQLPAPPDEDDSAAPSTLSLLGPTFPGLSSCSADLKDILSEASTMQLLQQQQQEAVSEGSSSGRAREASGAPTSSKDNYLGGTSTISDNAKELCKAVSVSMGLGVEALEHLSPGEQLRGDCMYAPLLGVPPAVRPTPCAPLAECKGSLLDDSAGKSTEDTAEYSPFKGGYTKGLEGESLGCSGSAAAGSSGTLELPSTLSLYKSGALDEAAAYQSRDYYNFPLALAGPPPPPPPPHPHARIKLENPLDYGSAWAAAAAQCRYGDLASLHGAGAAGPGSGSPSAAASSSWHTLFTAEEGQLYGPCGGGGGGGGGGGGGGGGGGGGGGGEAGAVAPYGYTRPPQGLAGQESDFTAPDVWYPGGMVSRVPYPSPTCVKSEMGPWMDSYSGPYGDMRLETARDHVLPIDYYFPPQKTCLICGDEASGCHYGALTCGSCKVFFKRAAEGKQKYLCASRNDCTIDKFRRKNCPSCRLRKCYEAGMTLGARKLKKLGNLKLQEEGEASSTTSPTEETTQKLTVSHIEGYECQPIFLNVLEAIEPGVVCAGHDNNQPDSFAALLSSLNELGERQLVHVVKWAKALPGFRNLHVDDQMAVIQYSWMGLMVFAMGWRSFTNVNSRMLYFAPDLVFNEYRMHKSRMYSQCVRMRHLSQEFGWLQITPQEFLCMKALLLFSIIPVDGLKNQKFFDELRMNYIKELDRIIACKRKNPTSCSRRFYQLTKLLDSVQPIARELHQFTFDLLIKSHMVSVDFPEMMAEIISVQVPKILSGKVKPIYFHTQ
Procedure, shortened: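 Interaction of AR with SRC-1 was followed by YFP fragment complementation in HEK293T cells after 16 h of dosing. Gain of nuclear-over-cytoplasmic 488 nm fluorescence against DMSO controls defined activity.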

[13] = molecular target: Androgen Receptor/SRC-1 Co-activator, AR (gene 367) (UniProt P10275); assay: OT_AR_ARSRC1_0480: Odyssey Thera (OT) 8-hour HEK293T Protein-Complementation Assay for Androgen Receptor/SRC-1 Co-activator (AID 2283354);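 also: hits raise the complementation signal above DMSO so AC50 marks enhancers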
Procedure, shortened: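 HEK293T cells stably expressing AR and SRC-1 fused to Venus YFP fragments, imaged 8 h after dosing. Complementation fluorescence scored as nuclear/cytoplasmic ratio at 488 nm in at least 400 cells per image; gain fitted versus DMSO.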

[14] = molecular target: bovine Gamma-Aminobutyric Acid Type A Receptor Agonist (GABAR Agonist), GABRA1 (gene 780973) (UniProt P08219); assay: NVS_LGIC_bGABAR_Agonist: NovaScreen (NVS) Ligand-Gated Ion Channel Assay for bovine Gamma-Aminobutyric Acid Type A Receptor Agonist (GABAR Agonist) (AID 2283338)
Sequence of bovine Gamma-Aminobutyric Acid Type A Receptor Agonist (GABAR Agonist), GABRA1 (gene 780973) (P08219 whole entry, looked up): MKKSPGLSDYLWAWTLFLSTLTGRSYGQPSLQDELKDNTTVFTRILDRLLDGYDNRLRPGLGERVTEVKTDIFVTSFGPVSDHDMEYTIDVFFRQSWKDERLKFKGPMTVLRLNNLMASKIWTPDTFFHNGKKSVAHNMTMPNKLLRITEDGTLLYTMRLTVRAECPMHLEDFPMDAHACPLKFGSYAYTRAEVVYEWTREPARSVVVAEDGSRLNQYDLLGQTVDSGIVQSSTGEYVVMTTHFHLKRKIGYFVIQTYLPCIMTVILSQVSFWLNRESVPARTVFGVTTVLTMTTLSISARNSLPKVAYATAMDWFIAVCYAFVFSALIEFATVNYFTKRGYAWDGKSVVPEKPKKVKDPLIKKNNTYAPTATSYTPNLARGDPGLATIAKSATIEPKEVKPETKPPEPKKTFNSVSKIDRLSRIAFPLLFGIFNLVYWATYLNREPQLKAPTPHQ
Procedure, shortened: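 Radioligand binding to bovine cerebellar membranes in agonist format, read by filter-based scintillation counting after 1 h. Primary screen in duplicate at 25 uM, with actives followed in concentration series. Gain of signal versus DMSO.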

[15] = molecular target: Bile acid receptor (Homo sapiens) (UniProt Q96RI1); assay: NVS_NR_hFXR_Antagonist: NovaScreen (NVS) Nuclear Receptor Binding Assay for human Farnesoid X Receptor Antagonism (FXR) (AID 2283350)
Sequence of Bile acid receptor (Homo sapiens) (Q96RI1 whole entry, looked up): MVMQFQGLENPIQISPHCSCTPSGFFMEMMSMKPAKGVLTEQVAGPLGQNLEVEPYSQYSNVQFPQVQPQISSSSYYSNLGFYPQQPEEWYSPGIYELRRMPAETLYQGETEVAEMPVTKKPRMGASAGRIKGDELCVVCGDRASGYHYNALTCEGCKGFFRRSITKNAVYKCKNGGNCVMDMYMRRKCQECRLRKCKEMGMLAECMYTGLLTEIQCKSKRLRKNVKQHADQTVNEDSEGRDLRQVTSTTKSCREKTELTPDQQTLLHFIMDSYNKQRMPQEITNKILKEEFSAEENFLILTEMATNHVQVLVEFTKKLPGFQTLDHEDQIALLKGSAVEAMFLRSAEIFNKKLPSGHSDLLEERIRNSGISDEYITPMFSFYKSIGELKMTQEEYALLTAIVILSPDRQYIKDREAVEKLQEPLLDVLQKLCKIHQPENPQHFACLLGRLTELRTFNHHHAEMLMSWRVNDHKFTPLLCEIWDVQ
Procedure, shortened: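 Cell-free TR-FRET ligand-binding read-out on human FXR (NR1H4) in antagonist mode, measured 1 h after dosing. Primary screen in duplicate at 25 uM, actives retested in concentration series; signal loss scored versus DMSO.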

[16] = tested on: NCBI gene 100848466; assay: NVS_NR_bPR: NovaScreen (NVS) Nuclear Receptor Binding Assay for bovine Progextron Receptor (PR) (AID 2283343);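 as to AC50: actives lower bound radioligand signal below DMSO meaning displacement of the label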
Procedure, shortened: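 Bovine uterine membrane preparation; radioligand displacement read by scintillation counting 18 h after dosing. Primary screen single concentration, 25 uM, in duplicate; actives followed up in concentration series. Signal loss versus DMSO baseline.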

[17] = molecular target: rat Mineralocorticoid Receptor (MR), Nr3c2 (gene 25672) (UniProt P22199); assay: NVS_NR_rMR: NovaScreen (NVS) Nuclear Receptor Binding Assay for rat Mineralocorticoid Receptor (MR) (AID 2283355)
Procedure, shortened: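 Cell-free radioligand binding to mineralocorticoid receptor from adrenalectomized rat brain supernatant, scintillation counting after 24 h. Primary screen in duplicate at 25 uM; actives retested in concentration series. Loss of specific binding versus DMSO.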

Measured: AC50

O=S(=O)(c1ccc(O)cc1)c1ccc(O)cc1
active: [1] 4.76 µM | [2] 15.1 µM | [3] 4.77 µM | [4] 36.7 µM | [5] 21.4 µM | [6] 29.2 µM | [7] 31.2 µM

CCOP(=S)(OCC)SCn1nnc2ccccc2c1=O
active: [1] 9.51 µM
inactive: [3]

CCCCOCCOP(=O)(OCCOCCCC)OCCOCCCC
inactive: [8] | [9] | [4] | [6] | [7]
active: [1] 7.47 µM and 7.45 µM

CCCCCCCc1ccc(O)cc1
active: [10] 0.766 µM | [2] 0.106 µM | [3] 18.8 µM | [4] 26.1 µM and 23.4 µM and 23.6 µM | [5] 12.7 µM and 12.5 µM | [12] 72 µM and 72.7 µM and 73.8 µM | [13] 74.4 µM and 73.3 µM | [6] 15.3 µM and 11.3 µM | [7] 12.2 µM and 13.3 µM and 12.3 µM
inactive: [2] | [11] | [3] | [4] | [5] | [12] | [13] | [6] | [7]

CCCCN(CCCC)N=O
inactive: [14] | [9] | [15] | [5] | [6]

O=P1(N(CCCl)CCCl)NCCCO1 (configuration not stated)
active: [3] 15.7 µM
inactive: [2] | [3] | [4] | [5] | [6] | [7]

CC(Cl)(Cl)C(=O)O
inactive: [2] | [3] | [4] | [5] | [6] | [7]

Cc1ccc2c(c1N)C(=O)c1ccccc1C2=O
active: [1] 1.4 µM
inactive: [8] | [2]

CCCCN(CCCC)SN(C)C(=O)Oc1cccc2c1OC(C)(C)C2
inactive: [16] | [2] | [3] | [4] | [5] | [6] | [7]

O=P(Oc1ccccc1)(Oc1ccccc1)Oc1ccccc1
inactive: [14]
active: [1] 1.96 µM | [4] 12.1 µM | [5] 12.2 µM | [6] 12.4 µM | [7] 12.2 µM

CSC(C)(C)C=NO
active: [17] 4.44 µM
inactive: [16] | [9] | [4]

CCOP(=S)(Oc1ccc([N+](=O)[O-])cc1)c1ccccc1 (configuration not stated)
active: [16] 10.4 µM | [4] 14.8 µM | [5] 19.2 µM | [6] 14.1 µM | [7] 26.4 µM
inactive: [2]
